Assay results as given in PubChem BioAssay (EPA / NIEHS).
Records with an inconclusive call do not appear. Calls of active or inactive are those of the source. How the source made its calls, unless noted: active means hit-call score of the fitted dose curve at least 0.9, where 1 is the maximum; inconclusive means response in the unintended direction; inactive means score below 0.9.

Experiments:
[1] = Tanguay_ZF_120hpf_TR_legacy: (Legacy) Oregon State University Tanguay Lab 120 Hour Post-fertilization zebrafish Assay for Touch Response (AID 2283667)
Procedure, shortened: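 Tropical 5D wild-type zebrafish embryos were exposed statically in sealed, foil-covered plates at 28C until 120 hpf, with 0.64% (vol/vol) final DMSO. Touch response was scored as present or absent; embryos that died were not scored.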

[2] = read-out: Cytochrome P450 (CYP24A1_1), CYP24A1 (gene 1591); assay: LTEA_HepaRG_CYP24A1_1: Life Technologies and Expression Analysis (LTEA) Assay for Cytochrome P450 (CYP24A1_1) using HepaRG (AID 2283671; active means hit-call score of the fitted dose curve at least 0.9, where 1 is the maximum; inactive means score below 0.9); settings: mRNA level, 48 h; actives raise or lower the signal
Procedure, shortened: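 HepaRG, 48 h exposure, 8-pt half-log series from 100 uM in 0.5% DMSO, duplicates. Readout: TaqMan qRT-PCR of CYP24A1 mRNA, housekeeping-normalized (ACTB/GAPDH/POLR2A). Bidirectional curve fit vs DMSO baseline.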

[3] = Tanguay_ZF_120hpf_ActivityScore_legacy: (Legacy) Oregon State University Tanguay Lab 120 Hour Post-fertilization zebrafish Assay Score for Activity (AID 2283742);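 on AC50: static exposure from 6 hpf until 120 hpf at 28 °C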
Procedure, shortened: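 Tropical 5D wild-type zebrafish embryos, dechorionated with pronase at 4 hpf, were exposed singly from 6 hpf to 120 hpf statically at 28C in 0.64% DMSO. Malformations and mortality were scored as binary by brightfield, with the activity score combining 18 morphology components.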

[4] = CCTE_Padilla_ZF_144hpf_TERATOSCORE: (Legacy) CCTE's 144 Hour Post-fertilization zebrafish Assay Teratoscore, Padilla Lab (AID 2283679; active means hit-call score of the fitted dose curve at least 0.9, where 1 is the maximum; inactive means score below 0.9;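 on AC50: zebrafish embryos with chorions exposed by immersion from 6-8 hpf to 5 dpf with daily renewal; teratogenicity score from eye scoring of death hatching and malformations at 144 hpf; higher score means more developmental defects relative to DMSO baseline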)
Procedure, shortened: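 Larvae scored by eye at 144 hpf for death, hatching and malformations after a day in clean Hanks'. Before that, daily-renewed exposure at 80 uM (0.4% DMSO, 26C) from roughly 6-8 hpf through 5 dpf, 4 embryos per chemical.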

[5] = STM_H9_OrnithineISnorm_perc: Stemina devTOX quickPredict H9 human embryonic stem cell (hESC)-based Assay for Ornithine (ORN) Metabolite Biomarker, Normalized (AID 2283712; active means hit-call score of the fitted dose curve at least 0.9, where 1 is the maximum; inactive means score below 0.9;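 further: ornithine released into spent medium during last day measured by mass spectrometry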)
Procedure, shortened: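 H9 human embryonic stem cells kept pluripotent receive test chemical over 72 h, refreshed daily by media exchange. Media from the closing 24 h is deproteinized and analysed by UPLC-HRMS on an amide column; ornithine signal is scaled to labelled standard and vehicle.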

[6] = STM_H9_CystineISnorm_perc: Stemina devTOX quickPredict H9 human embryonic stem cell (hESC)-based Assay for Cystine (CYSS) Metabolite Biomarker, Normalized (AID 2283713; active means hit-call score of the fitted dose curve at least 0.9, where 1 is the maximum; inactive means score below 0.9)
Procedure, shortened: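 H9 hESC, pluripotent; compound 72h, re-dosed q24h with medium change. Last-24h medium → 40% acetonitrile deproteinization → UPLC-HRMS. CYSS area / C13-CYSS standard, then % of 0.1% DMSO median.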

[7] = STM_H9_OrnCyssISnorm_ratio: Stemina devTOX quickPredict H9 human embryonic stem cell (hESC)-based Assay for Ornithine (ORN):Cystine (CYSS) Ratio (AID 2283714)
Procedure, shortened: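 Undifferentiated H9 hESCs were exposed to compound for 72h with media and chemical replaced every 24h. Final 24-h conditioned media were deproteinized and analysed by UPLC-HRMS. ORN and CYSS peak areas were normalized to C13 internal standards and the ratio taken versus 0.1% DMSO.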

[8] = CEETOX_H295R_MTT_cell_viability: Viability Assessment in the CeeTox HT-H295R MTT Assay (AID 2283718; active means hit-call score of the fitted dose curve at least 0.9, where 1 is the maximum; inactive means score below 0.9;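 on AC50: curve fitted both ways so AC50 may mark viability loss or gain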)
Procedure, shortened: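 H295R cells prestimulated 48 h with 10 uM forskolin, then exposed 48 h to test chemical (0.1% DMSO final). Viability by MTT (0.5 mg/ml, 4 h, 37 C), absorbance 570/650 nm; percent change versus DMSO, bidirectional fit.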

[9] = system: Thyroperoxidase (TPO), gene 445522; assay: CCTE_Simmons_GUA_TPO: CCTE's Guaiacol Assay for Thyroperoxidase (TPO) Inhibition, Simmons Lab (AID 2283750)
Procedure: CCTE_Simmons_GUA_TPO is a biochemical, single-readout assay that uses microsomes from porcine thyroid gland in a tissue-based cell-free assay. Measurements were taken 0.5 hour after chemical dosing in a 384-well plate.CCTE_Simmons_GUA_TPO is the assay component measured from the CCTE_Simmons_GUA_TPO assay. It is designed to make measurements of enzyme activity, a form of enzyme reporter, as detected with absorbance signals by enzyme activity technology. This is an orthogonal assay to CCTE_Simmons_AUR_TPO run for confirmation.Data from the assay component CCTE_Simmons_GUA_TPO was analyzed at the endpoint, CCTE_Simmons_GUA_TPO, in the positive analysis fitting direction relative to DMSO as the negative control and baseline of activity. Using a type of enzyme reporter, measures of enzyme activity for loss-of-signal activity can be used to understand the binding at the pathway-level as they relate to the gene TPO. To generalize the intended target to other relatable targets, this assay endpoint is annotated to the oxidoreductase intended target family, where the subfamily is peroxidase.
The GUA assay has been described previously for both rat and pig thyroid microsomes (Chang and Doerge, 2000; Paul et al., 2013; Tietge et al., 2013). All reactions were conducted in a final reaction volume of 65 ul. Porcine thyroid microsomes (25 ug) diluted in 45 ul of 200mM potassium phosphate buffer (per well) was dispensed into clear, 384-well plates. Test compounds were administered using the HDRT as described earlier. Guaiacol (10 ul; 35mM final assay concentration) was then added using a BMG Clariostar plate reader equipped with syringe injectors and incubated with test chemical exposure at 37C for 30s. H2O2 (10 ul; 1mM final assay concentration) was then added using syringe injectors to initiate the reaction. The oxidation of guaiacol was monitored during the linear phase (first 80 seconds of the reaction) at 450nm, and the change in absorbance over this period was recorded for data analysis. Three biological replicates of technical singles were run for every chemical concentration tested. A titrated range of MMI served as a positive control for TPO inhibition on each plate ranging from 0.01 to 100 uM final concentration. Test chemicals were administered as a titrated series of 8 concentrations from 5 nM up to 87.5 uM [final] for 30 seconds prior to kinetic endpoint detection at 0.25 second intervals for 80 seconds. Dimethylsulfoxide [DMSO] was used as the vehicle control. Methimazole [MMI] was used as the positive control and was administered as a titrated series of 8 concentrations from 10 nM up to 100 uM [final].

[10] = ArunA_CellTiter_hNC: Viability Assessment in the ArunA Biomedical's Oris Neural Crest (hNC) Cell Migration Assay (AID 2283752)
Procedure, shortened: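 Cell titer was measured with the CellTiter Aqueous One reagent after 72 h of chemical dosing. Cells were H9-derived embryonic neural crest stem cells seeded on Matrigel, 60,000 per well, and given 16 h at 37C beforehand.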

O=[N+]([O-])C(Br)(CO)CO
outcome [1]: inactive
outcome [2]: inactive
outcome [3]: inactive

CC(C)(C)C(O)(CCc1ccc(Cl)cc1)Cn1cncn1 (stereo not given)
outcome [1]: inactive
AC50 [4]: 52 µM (active)
AC50 [5]: 79.1 µM (active)
AC50 [6]: 30.1 µM (active)
AC50 [7]: 45 µM (active)
outcome [8]: inactive
outcome [3]: inactive

CCN(CC)CCO
outcome [1]: inactive
outcome [2]: inactive
outcome [3]: inactive

O=[N+]([O-])c1ccc(Oc2ccc(Cl)cc2Cl)cc1
outcome [1]: inactive
AC50 [4]: 7.79 µM (active)
AC50 [5]: 68.7 µM (active)
AC50 [6]: 29.8 µM (active)
AC50 [7]: 50 µM (active)
outcome [3]: inactive

Cc1cccc(N)c1N
outcome [1]: inactive
AC50 [4]: 57 µM (active)
AC50 [5]: 76.4 µM (active)
AC50 [6]: 79 µM (active)
AC50 [7]: 74.5 µM (active)
AC50 [8]: 1.07 µM (active)
AC50 [3]: 44.5 µM (active)

OCCCBr
outcome [1]: inactive
outcome [4]: inactive
outcome [5]: inactive
outcome [6]: inactive
outcome [7]: inactive
outcome [3]: inactive

C[C@]12C=CC3=C4CCC(=O)C=C4CC[C@H]3[C@@H]1CC[C@@H]2O
outcome [1]: inactive
outcome [2]: inactive
AC50 [4]: 31 µM (active)
outcome [8]: inactive
AC50 [3]: 118 µM (active)

CCCCCCCCn1sccc1=O
outcome [1]: inactive
AC50 [4]: 0.523 µM (active)
AC50 [5]: 43 µM (active)
AC50 [6]: 11.5 µM (active)
AC50 [7]: 22.4 µM (active)
AC50 [3]: 3.42 µM (active)

Nc1ccc(Oc2ccc(N)cc2)cc1
AC50 [9]: 0.366 µM (active)

COP(=S)(OC)SCN1C(=O)c2ccccc2C1=O
outcome [9]: inactive

Clc1ccc(Cl)c(Cl)c1
outcome [10]: inactive

OCCCl
outcome [1]: inactive
outcome [3]: inactive

[As]#[In]
outcome [1]: inactive
outcome [8]: inactive
outcome [3]: inactive

CCCSC(=O)N(CCC)CCC
outcome [1]: inactive
outcome [3]: inactive

Clc1ccc(C(c2ccc(Cl)cc2)C(Cl)(Cl)Cl)cc1
AC50 [4]: 3.44 µM (active)
outcome [5]: inactive
outcome [6]: inactive
outcome [3]: inactive

Nc1ccc(Cc2ccc(N)cc2)cc1
outcome [1]: inactive
AC50 [8]: 2.04 µM (active)
outcome [3]: inactive
AC50 [9]: 0.352 µM (active)

O=C(Oc1ccc(Br)cc1)N1CCN2CCC1CC2
outcome [3]: inactive

CC(C)N(Cc1ccccc1)C(=O)C(C)(C)C
outcome [1]: inactive
outcome [8]: inactive
outcome [3]: inactive

c1ccc(C2CO2)cc1 (stereo not given)
outcome [1]: inactive
outcome [3]: inactive

ClCCOCCCl
outcome [1]: inactive
outcome [3]: inactive

CCCCCCCCOC(=O)c1ccc(C(=O)OCCCCCCCC)c(C(=O)OCCCCCCCC)c1
outcome [1]: inactive
outcome [3]: inactive

c1ccc2c(c1)oc1ccccc12
outcome [1]: inactive
outcome [3]: inactive

c1ccc2c(c1)-c1cccc3cccc-2c13
outcome [1]: inactive
outcome [8]: inactive
outcome [3]: inactive

c1ccc(NNc2ccccc2)cc1
outcome [1]: inactive
outcome [3]: inactive

Clc1ccccc1Cl
outcome [1]: inactive
outcome [3]: inactive

CCCCC(CC)COC(=O)c1ccc(C(=O)OCC(CC)CCCC)c(C(=O)OCC(CC)CCCC)c1 (stereo not given)
outcome [1]: inactive
outcome [3]: inactive

CN(C)[C@@H]1C(=O)C(C(N)=O)=C(O)[C@@]2(O)C(=O)C3=C(O)c4c(O)cccc4[C@@](C)(O)[C@H]3C[C@@H]12
outcome [1]: inactive
outcome [3]: inactive
AC50 [9]: 117 µM (active)

Cc1ccc(N=C=O)cc1N=C=O
outcome [1]: inactive
outcome [8]: inactive
outcome [3]: inactive

CC(C)(C)OOC(=O)c1ccccc1
outcome [3]: inactive

CC(C)(C)OOC(C)(C)CCC(C)(C)OOC(C)(C)C
outcome [1]: inactive
outcome [3]: inactive

COc1cc(C=O)cc2c1[C@H](COC(N)=O)[C@]1(OC(C)=O)ON2C[C@H]2[C@@H]1N2C(C)=O
outcome [4]: inactive
AC50 [5]: 0.00101 µM (active)
AC50 [6]: 0.0003 µM (active)
AC50 [7]: 0.000797 µM (active)
AC50 [3]: 23.4 µM (active)

CN(C)c1ccccc1
outcome [1]: inactive
outcome [3]: inactive
AC50 [9]: 23.7 µM (active)

O=C(O)C1C2CCC(O2)C1C(=O)O (stereo not given)
outcome [3]: inactive

N#CC(Br)(Br)C(N)=O
outcome [1]: inactive
outcome [3]: inactive

Nc1ccc([N+](=O)[O-])cc1
outcome [1]: inactive
outcome [3]: inactive

O=P(OCCCl)(OCCCl)OCCCl
outcome [5]: inactive
outcome [6]: inactive
outcome [8]: inactive
outcome [3]: inactive
outcome [10]: inactive

c1ccc(N=Nc2ccccc2)cc1
outcome [8]: inactive
outcome [3]: inactive

Oc1ccccc1Cl
outcome [3]: inactive

CC(C)(O)c1cnn2c(-c3ccc(F)c(-c4c(F)cccc4C#N)c3)cnc2n1
outcome [1]: inactive
outcome [8]: inactive
outcome [3]: inactive
